Source: the supplement of paper PMC6522484
± gives the standard deviation of the averaged measurements.

Experiments:
DLD1 [1] = assay: cell viability (CellTiter-Glo) relative to plate median (fraction of plate median); higher = more viable cells; conditions: 10 µM, treatment time 24 h
Method in brief: (§1)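 Colorectal cancer cells expressing a stably transduced lentiviral TCF/Wnt firefly luciferase reporter were treated in 384-well plates with kinase inhibitor library compounds at a final 10 µM for 24 h. Firefly luciferase or CellTiterGlo luminescence was then read on parallel plates. Well signals were normalised to the plate median (webcellHTS2, additive, no log transformation) and averaged over two independent replicates.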

HCT116 [2] = assay: as above; conditions: 10 µM; treatment time 24 h; reporter: TCF4/Wnt
Method in brief: as §1

SW480 [3] = assay: as above; conditions: 10 µM; treatment time 24 h; reporter: 7TFP
Method in brief: as §1

DLD1 [4] = assay: TCF/Wnt firefly luciferase reporter signal relative to plate median (fraction of plate median); higher = higher Wnt reporter signal; conditions: 10 µM, treatment time 24 h
Method in brief: as §1

HCT116 [5] = assay: as above; conditions: 10 µM; treatment time 24 h; reporter: TCF4/Wnt
Method in brief: as §1

SW480 [6] = assay: as above; conditions: 10 µM; treatment time 24 h; reporter: 7TFP
Method in brief: as §1

SMILES | cell viability (DLD1 [1]; reporter: 7TFP) | cell viability (DLD1 [1]; reporter: TCF4/Wnt) | cell viability (HCT116 [2]) | cell viability (SW480 [3]) | TCF/Wnt firefly luciferase reporter signal (DLD1 [4]; reporter: 7TFP) | TCF/Wnt firefly luciferase reporter signal (DLD1 [4]; reporter: TCF4/Wnt) | TCF/Wnt firefly luciferase reporter signal (HCT116 [5]) | TCF/Wnt firefly luciferase reporter signal (SW480 [6])
O=C1Nc2ccccc2/C1=C1/Nc2ccccc2C1=O [Indirubin] | 0.941 ± 0.044 | 0.819 ± 0.025 | 1.09 ± 0.13 | 0.862 ± 0.034 | 1.44 ± 0.057 | 1.2 ± 0.31 | 0.935 ± 0.054 | 1.08 ± 0.042
CN1CCN(CCOc2cc(OC3CCOCC3)c3c(Nc4c(Cl)ccc5c4OCO5)ncnc3c2)CC1 [Saracatinib (AZD0530)] | 0.936 ± 0.048 | 0.874 ± 0.066 | 0.968 ± 0.0042 | 1.03 ± 0.047 | 0.824 ± 0.12 | 0.879 ± 0.036 | 0.799 ± 0.25 | 0.613 ± 0.32
Nc1nc(N)c2nc(-c3cccc(O)c3)cnc2n1 | 1.09 ± 0.014 | 1.08 ± 0.021 | 0.97 ± 0.018 | 1.04 ± 0.064 | 1.4 ± 0.26 | 1.15 ± 0.085 | 1.33 ± 0.31 | 1.34 ± 0.042
O=C(NOCC1CC1)c1ccc(F)c(F)c1Nc1ccc(I)cc1Cl | 1.19 ± 0.028 | 1.065 ± 0.0071 | 1.11 ± 0.028 | 1.1 ± 0.11 | 1.2 ± 0.042 | 1.04 ± 0.23 | 0.9945 ± 0.0078 | 1.16 ± 0.32
COc1ncc(-c2ccc3nccc(-c4ccnnc4)c3c2)cc1NS(=O)(=O)c1ccc(F)cc1F | 0.84 ± 0.018 | 0.944 ± 0.073 | 0.295 ± 0.026 | 1.09 ± 0.042 | 0.255 ± 0.054 | 0.238 ± 0.067 | 0.132 ± 0.021 | 0.558 ± 0.0092
